Experimental data published in PubChem BioAssay (NCATS).
Results filed as inconclusive are left out. The source made the active and inactive calls. Calls come from the whole dose curve; as a rule, active = well fitted cell-killing curve with a large enough effect; inconclusive = small, poorly fitted or top-dose-only effect, or effect the other way; inactive = no such curve, though single readings can be large or run the other way.
Potency is the fitted concentration of half-maximal effect.

Test: Quantitative High-Throughput drug screen in 47 multiple myeloma cell lines against the NCATS MIPE library collection: SKMM1_PLB cell viability assay (AID 1919863); note: nearly all actives have a fitted effect of over 35% in size; for viability: series mostly up to about 46 µM
Conditions: SKMM1 myeloma viability, CellTiter-Glo ATP, 48 h; viability: stronger effect = lower value
Description: PI: Beverly A. Mock Ph.D.
Laboratory of Cancer Biology and Genetics,
Center for Cancer Research, National Cancer Institute,
National Institute of Health, Bethesda, Maryland
Drug resistance and disease progression are common in multiple myeloma (MM) patients, underscoring the need for new therapeutic combinations. […] We hypothesized that effective combinations would reduce MYC expression and enhance p16 activity. […] These preclinical data identify potentially useful drug combinations for evaluation in drug-resistant MM and reveal potential mechanisms of combined drug sensitivity.
Described herein is the primary MIPE qHTS used to cherrypick compounds. Validated compounds were then further tested for potential synergistic activiy.
[1] Peat TJ, Gaikwad SM, Dubois W, Gyabaah-Kessie N, Zhang S, Gorjifard S, Phyo Z, Andres M, Hughitt VK, Simpson RM, Miller MA, Girvin AT, Taylor A, Williams D, D'Antonio N, Zhang Y, Rajagopalan A, Flietner E, Wilson K, Zhang X, Shinn P, Klumpp-Thomas C, McKnight C, Itkin Z, Chen L, Kazandijian D, Zhang J, Michalowski AM, Simmons JK, Keats J, Thomas CJ, Mock BA. Drug combinations identified by high-throughput screening promote cell cycle transition and upregulate Smad pathways in myeloma. Cancer Lett. 2023 Aug 1;568:216284. doi: 10.1016/j.canlet.2023.216284. Epub 2023 Jun 24. PMID: 37356470; PMCID: PMC10408729.
SEQUENCE No. (e.g., 1, 2, 3, etc.); […] (e.g., Cells, Incubation, Reagent, etc.); VALUE and DESCRIPTION.
1; Cells; 5 uL; white, solid bottom 1536-well Greiner assay plate.
2; Compounds; 23 nL; Kalypsis pin tool (Wako USA) equipped with a 1536-well pin head to transfer to the assay plates.
3; Incubation; 48 hours; 37C incubation.
4; Reagent;5uL; CellTiter Glo (Promega).
5; Detector; 425V; Luminescence; Viewlux PerkinElmer.
NOTES (numbers refer to Sequence numbers above)
1. The cell-based screening methods employed in this study were like those previously published. Briefly, the corresponding myeloma cell lines were screened in 1,536-well plates with 500 cells, 5-uL per well for inhibition of cell viability (assessed by measuring ATP levels with CellTiterGlo).
2. NCATS MIPE 4.0 library of approved and investigational drugs were added using the Kalypsis pin tool. Wells treated with DMSO only for 100% viability and media only for 0% viability were used as controls.
3. The assay plates were covered and incubated for 48 hours in a 37C, 5% CO2 incubator with controlled humidity.
4. After 48 hours, CellTilter-GloTM luminescent substrate mix (Promega) reagent was added to the assay plate and plates we incubated for 5 min at room temperature.
5. Signal was measured as median relative luminescence units on a ViewLux (PerkinElmer) multiplate reader.
[1] Heske CM, Davis MI, Baumgart JT, Wilson K, Gormally MV, Chen L, Zhang X, Ceribelli M, Duveau DY, Guha R, Ferrer M, Arnaldez FI, Ji J, Tran HL, Zhang Y, Mendoza A, Helman LJ, Thomas CJ. Matrix Screen Identifies Synergistic Combination of PARP Inhibitors and Nicotinamide Phosphoribosyltransferase (NAMPT) Inhibitors in Ewing Sarcoma. Clin Cancer Res. 2017 Dec 1;23(23):7301-7311. doi: 10.1158/1078-0432.CCR-17-1121. Epub 2017 Sep 12. PMID: 28899971; PMCID: PMC6636827.
For `C#Cc1cccc(Nc2ncnc3cc(OC)c(OCCCCCCC(=O)NO)cc23)c1`, the Potency was 0.418 µM (active). With `Nc1ccn([C@@H]2CS[C@H](CO)O2)c(=O)n1` the viability was 127% (inactive). In the case of `Nc1ccccc1NC(=O)c1ccc(CNC(=O)OCc2cccnc2)cc1`, the Potency is reported as 1.32 µM (active). For `CN(C)Cc1c(C(=O)NCCOc2ccc(C(=O)NO)cc2)oc2ccccc12`, the Potency was 1.05 µM (active). In the case of `CC(C)[C@H](C(=O)Nc1ccc(C(=O)NO)cc1)c1ccccc1`, the Potency is reported as 1.18 µM (active). For `COc1cc2nccc(Oc3ccc(NC(=O)C4(C(=O)Nc5ccc(F)cc5)CC4)cc3)c2cc1OC`, the Potency was 16.6 µM (active). With `O=C(Nc1nc2cccc(-c3ccc(CN4CCS(=O)(=O)CC4)cc3)n2n1)C1CC1` the Potency was 16.6 µM (active). For `O=C(O)Cn1nnc(-c2cc(N3CCC(Oc4cc(F)ccc4Br)CC3)no2)n1`, the viability was 126% (inactive). With `CC[C@@]1(O)C(=O)OCc2c1cc1n(c2=O)Cc2cc3cc(O)ccc3nc2-1` the Potency was 1.32 µM (active). For `CC(C)c1ccc(Cn2ccc3c4c(N)nc(NC5CC5)nc4ccc32)cc1`, the Potency was 11.8 µM (active). For `Cc1ccc(C(N)=O)cc1Nc1nccc(-c2cn(C(C)C)c3cnccc23)n1`, the Potency was 16.6 µM (active). With `CCC(=C(c1ccccc1)c1ccc(OCCN(C)C)cc1)c1ccccc1` the Potency was 20.9 µM (active). In the case of `Cc1c(CN2CCN(S(C)(=O)=O)CC2)sc2c(N3CCOCC3)nc(-c3cnc(N)nc3)nc12`, the Potency is reported as 0.0833 µM (active). In the case of `O=C(Nc1cn[nH]c1-c1nc2ccc(CN3CCOCC3)cc2[nH]1)NC1CC1`, the Potency is reported as 10.5 µM (active). With `O=C(Nc1cc(C(F)(F)F)cc(C(F)(F)F)c1)c1cc(Cl)ccc1O` the Potency was 0.833 µM (active). With `O=C(O)CCCc1c[nH]c2ccccc12` the viability was 113% (inactive). With `Fc1cc(-c2cccc3ncc(-c4cnn(C5CCNCC5)c4)nc23)cc(F)c1CN1CCOCC1` the Potency was 23.5 µM (active). In the case of `COC(=O)Nc1ccc(-c2nc(N3CCOCC3)c3cnn(C4CCN(Cc5cccnc5)CC4)c3n2)cc1`, the Potency is reported as 2.09 µM (active). For `CC(NCc1ccc2c(c1)nc(NC(=O)c1ccc(-c3cn[nH]c3)s1)n2CC(C)(C)O)C(C)(C)C` (stereo not given), the Potency was 0.743 µM (active). For `CCC[C@H](NC(=O)C(C#N)=Cc1cccc(Br)n1)c1ccccc1`, the Potency was 2.96 µM (active). For `CC(C)c1cnn2c(NCc3ccccc3)cc(N[C@@H](CO)[C@H](O)CO)nc12`, the Potency was 0.372 µM (active). With `O=C(CCCCCCNC(=O)c1cnc(N(c2ccccc2)c2ccccc2)nc1)NO` the Potency was 9.35 µM (active). With `NC(=O)c1c(OCc2c(F)cc(Br)cc2F)nsc1NC(=O)NCCCCN1CCCC1` the Potency was 29.6 µM (active). For `C1Cc2[nH]nc(-c3nn[nH]n3)c2C1`, the viability was 115% (inactive). In the case of `CN(c1ncccc1CNc1nc(Nc2ccc3c(c2)CC(=O)N3)ncc1C(F)(F)F)S(C)(=O)=O`, the Potency is reported as 14.8 µM (active). With `COc1cccc(-c2ccc(NC(=O)C3=C(C(=O)O)CCC3)c(F)c2)c1` the Potency was 5.9 µM (active). In the case of `CNC(=O)CN1CCC(Oc2cc3c(Nc4cccc(Cl)c4F)ncnc3cc2OC)CC1`, the Potency is reported as 0.0264 µM (active). For `CC(C)(C)OC(=O)Nc1ccc(-c2cc(C(=O)NCCCCCCC(=O)NO)no2)cc1`, the Potency was 2.09 µM (active). In the case of `Cc1cc(Nc2nc(N[C@@H](C)c3ccc(F)cc3)c(C#N)cc2F)n[nH]1`, the Potency is reported as 1.05 µM (active). In the case of `COc1cc(C(=O)N2CCC(N3CCN(C)CC3)CC2)ccc1Nc1ncc2c(n1)N(C)c1ccccc1C(=O)N2C`, the Potency is reported as 5.9 µM (active). In the case of `CC(C)(C)NC(=O)[C@H]1CN(Cc2cccnc2)CCN1C[C@@H](O)C[C@@H](Cc1ccccc1)C(=O)N[C@H]1c2ccccc2C[C@H]1O`, the Potency is reported as 18.7 µM (active). With `COc1cccc2c(NCc3ccccc3)nc(-n3c(N)nc4ccccc43)nc12` the Potency was 7.43 µM (active). With `C[C@H]1C[C@@H]2[C@@H]([C@@H](O)C[C@@]3(C)[C@H]2CC[C@]3(O)C(=O)CO)[C@@]2(C)C=CC(=O)C=C12` the viability was 112% (inactive). With `CC1(C)CC(=O)c2c(C(F)(F)F)nn(-c3ccc(C(N)=O)c(NC4CCC(OC(=O)CN)CC4)c3)c2C1` (stereo not given) the Potency was 0.264 µM (active). For `CNC(=O)c1ccc(-c2cnc3ncc(Cc4ccc5ncccc5c4)n3n2)cc1F`, the viability was 133% (inactive). In the case of `Cc1cc(CN2CCN(c3c(Br)cnc4nc(-c5ccc(N6CCN(C)CC6)cc5)[nH]c34)CC2)no1`, the Potency is reported as 10.5 µM (active). In the case of `CCC1=C[C@@H]2CN(C1)Cc1c([nH]c3ccccc13)[C@@](C(=O)OC)(c1cc3c(cc1OC)N(C)[C@@H]1[C@@](O)(C(=O)OC)[C@H](OC(C)=O)[C@]4(CC)C=CCN5CC[C@]31[C@@H]54)C2`, the Potency is reported as 0.0235 µM (active). With `O=C(c1ccc(Nc2nccc(-c3cc4ccccc4s3)n2)cc1)N1CCC(N2CCCC2)CC1` the Potency was 23.5 µM (active). With `CCCNC(=O)Nc1ccc(Oc2ncnc3cc(OC)c(OC)cc23)cc1Cl` the viability was 116% (inactive). With `CCNC(=O)Nc1ccc2ncc(Nc3ccc(C)cc3)nc2n1` the viability was 139% (inactive).
